Assay in all cases: PBM binding z-score (relative to random genomic background probes); higher = stronger binding; sequences stand for … in GC…GCGATTGACAGCGTAGAATGAAGG
Experiment [1] deals with FXR:RXRa (NR concentration 270 nM, RXRa partner concentration 90 nM). The method, boiled down:
(§1)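 Scanned fluorescence from custom Agilent 4×180K protein-binding microarrays was regression-normalized. Binding z-scores use random background probes as reference. Ligand-free nuclear receptor dimers were incubated on the arrays for 1 h and detected with antibodies against each partner (one per run).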

Experiment [2] has as its system LXRa:RXRa (NR concentration 270 nM, RXRa partner concentration 90 nM). The method, boiled down:
as §1

The subject of experiment [3] is LXRa homodimer (NR concentration 270 nM). Summed up: as §1
Experiment [4] concerns LXRb:RXRa (NR concentration 270 nM, RXRa partner concentration 90 nM). The method, boiled down:
as §1

The test system of experiment [5] is LXRb homodimer (NR concentration 270 nM). The method, boiled down:
as §1

Experiment [6] has as its system PPARa:RXRa (NR concentration 270 nM, RXRa partner concentration 90 nM). Summed up:
as §1

For experiment [7], the system named is PPARg:RXRa (NR concentration 180 nM, RXRa partner concentration 90 nM). The method, boiled down:
as §1

Experiment [8] relates to PPARg:RXRa 270nM:90nM, anti-RXR (NR concentration 270 nM, RXRa partner concentration 90 nM). Summed up: as §1
The subject of experiment [9] is PPARg:RXRa 30nM:10nM, anti-RXR (NR concentration 30 nM, RXRa partner concentration 10 nM). Summed up:
as §1

Experiment [10] relates to PPARg:RXRa 90nM:30nM, anti-RXR (NR concentration 90 nM, RXRa partner concentration 30 nM). The method, boiled down: as §1
In experiment [11] the test system is PPARg:RXRa DBDmut IVT, anti-RXR (DBD mutation: RXRa K156A/R161A, NR concentration 270 nM, RXRa partner concentration 90 nM). Summed up: as §1
Experiment [12] relates to PPARg:RXRa IVT, anti-PPARg (NR concentration 270 nM, RXRa partner concentration 90 nM). Summed up:
as §1

Experiment [13] concerns PPARg DBDmut:RXRa IVT, anti-PPARg (DBD mutation: PPARg1 K132A/R137A, NR concentration 270 nM, RXRa partner concentration 90 nM). The method, boiled down:
as §1

For experiment [14], the system named is PPARg DBDmut IVT, anti-PPARg (DBD mutation: PPARg1 K132A/R137A, NR concentration 270 nM). Summed up:
as §1

In experiment [15] the test system is PPARg homodimer (NR concentration 180 nM). The method, boiled down:
as §1

The subject of experiment [16] is PXR:RXRa (NR concentration 270 nM, RXRa partner concentration 90 nM). The method, boiled down:
as §1

For experiment [17], the system named is PXR homodimer (NR concentration 270 nM). Summed up:
as §1

The test system of experiment [18] is RARa:RXR (NR concentration 270 nM, RXRa partner concentration 90 nM). The method, boiled down: as §1
For experiment [19], the system named is RARa homodimer (NR concentration 270 nM). The method, boiled down: as §1
Experiment [20] concerns RARb:RXRa (NR concentration 270 nM, RXRa partner concentration 90 nM). Summed up:
as §1

As for CAAGCTAGGTCAAGGTCAAAGTCGGTTTGTGCCA, the PBM binding z-score in [1] came out at 6.4; in experiment [2] it was 5.71; in [3], 4.42; in experiment [4] it was 4.74; in experiment [5], 1.37; in experiment [6], 5.36. Moreover, the PBM binding z-score in experiment [7] stood at 5.58; in [8] it was 5.39; in experiment [9], 2.37; in [10], 4.73; in [11], 4.41; in experiment [12], 5.17. Further, the PBM binding z-score in experiment [13] was -0.662; in experiment [14] it was 0.302; in [15], 3.54; in [16] it was 5.15; in [17] it was 1.35; in experiment [18], 5.06. Moreover, the values for the PBM binding z-score in [19] and in experiment [20] were 1.43 and 5.2, respectively.
Take CACACTAGGTCACCGGAAGGTCAAAGTCCGCATG: the PBM binding z-score in experiment [1] is 6.4; in experiment [2], 6.18; in experiment [3], 6.43; in experiment [4] it was 5.72; in experiment [5] it was 2.16; in [6] it was 6.24. In addition, the PBM binding z-score was determined as 8.71 in experiment [7]; 7.07 in [8]; 4.59 in [9]; 6.32 in [10]; 7.26 in experiment [11]; 8.19 in experiment [12]. Also, the PBM binding z-score worked out at 3.49 in experiment [13]; 0.952 in experiment [14]; 7.05 in [15]; 6.16 in [16]; 2.43 in [17]; 7.66 in [18]. For the same sequence, the PBM binding z-score in experiment [19] was 2.69; in [20], 5.52.
On to GATACAGGGTCAGCGAGAGGCCAGAGTATGGAAA, for which the PBM binding z-score was 5.07 in experiment [1]; 3.15 in experiment [2]; -0.446 in experiment [3]; 2.63 in experiment [4]; -1.12 in [5]; 5.05 in [6]. In addition, the PBM binding z-score stood at 4.14 in experiment [7]; 3.78 in experiment [8]; 1.07 in experiment [9]; 2.38 in experiment [10]; 1.16 in experiment [11]; 2.78 in experiment [12]. The PBM binding z-score in experiment [13] is -0.0146; in experiment [14], -0.645; in [15], 2.81; in experiment [16], 3.7; in [17] it was 0.293; in experiment [18] it was 4.49. Moreover, the figures for the PBM binding z-score in experiment [19] and in [20] were 0.19 and 4.26, respectively.
With CCTGCTAGGTCATGTTCAGCTAATCTACAGTATG, the PBM binding z-score in [1] turned out to be 3.33; in experiment [2], 2.25; in [3] it was 0.437; in [4], 1.65; in experiment [5], 0.467; in experiment [6] it was 2.69. Moreover, the PBM binding z-score is 1.36 in experiment [7]; 1.91 in experiment [8]; 0.403 in [9]; 1.16 in [10]; 4.06 in [11]; 2.94 in experiment [12]. In addition, the PBM binding z-score was -0.127 in [13]; 0.556 in [14]; 1.51 in [15]; 1.07 in [16]; -0.338 in experiment [17]; 1.53 in experiment [18]. In addition, the PBM binding z-score in experiment [19] is -0.173; in [20] it was 3.63.
CGTCAAATTTCAACTAAGGTAACGTAAAGCACGC: the PBM binding z-score in experiment [1] was 1.08; in experiment [2] it was 0.429; in [3], 0.483; in experiment [4] it was 0.87; in experiment [5], 0.711; in experiment [6] it was 0.628. For the same sequence, the PBM binding z-score in [7] was found to be 0.633; in experiment [8], 0.149; in experiment [9] it was 0.303; in experiment [10], 0.502; in experiment [11] it was 0.435; in [12], 0.656. For the same sequence, the PBM binding z-score in [13] amounted to 1.41; in [14] it was 1.4; in experiment [15] it was 0.372; in experiment [16], 0.319; in experiment [17], 0.588; in experiment [18], 0.981. Further, the results for the PBM binding z-score in [19] and in experiment [20] were 1.04 and 0.603, respectively.
Consider AATAGCAGGCCAAGGGTCACTCAAGATTAGTCCG, for which the PBM binding z-score is 2.6 in experiment [1]; 3.25 in experiment [2]; 0.455 in experiment [3]; 2.65 in experiment [4]; -0.0727 in experiment [5]; 4.75 in experiment [6]. Besides, the PBM binding z-score in [7] turned out to be 8.33; in experiment [8], 7.83; in [9] it was 6.83; in experiment [10], 8.23; in [11] it was 2.14; in [12], 4.27. Further, the PBM binding z-score in [13] was 0.158; in experiment [14], -0.162; in [15] it was 1.57; in experiment [16] it was 3.26; in experiment [17], -0.222; in [18], 4.09. Moreover, the PBM binding z-score in experiment [19] was determined as 0.758; in experiment [20], 3.54.

The values are drawn from the supplement of paper PMC6555819.
